Compounds with a hit are over-represented: about 7.2% of the library has one in this group of screens.
FLuc inh – Photinus pyralis luciferase inhibition. 76,000 compounds, 2.5% hits. AID 1347043. purified P. pyralis luciferase, luminescence, biochemical. Potency, µM (series often up to 115 µM), usual class: inhibitors. P08659; note: nearly all actives have a fitted effect of over 65% in size
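Biochemical qHTS: compound (6-point titration) added to 10uM D-luciferin plus 10uM ATP in Tris acetate pH 7.5 buffer with Mg, Tween-20 and BSA, then purified enzyme at 10nM; light output imaged.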
NPR1 antag – antagonists of human natriuretic peptide receptor Npr1. HEK293 hNpr1 GloSensor cGMP, ANP-stimulated luminescence. Potency, µM (doses to about 46.3 µM), usual class: inhibitors. 76,000 compounds, 1.6% hits; calls by dose curve; note: nearly all actives have a fitted effect of over 60% in size
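Compound pre-incubated 30 min at room temperature on GloSensor-loaded HEK293 cells stably carrying hNpr1 and the pGS-40F cGMP biosensor. Stimulation uses hNppA at 0.1 nM final; luminescence is taken at baseline and 20 min post-agonist.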
SNCA viab count – reduces viability of HEK-293 SNCA reporter cells; Potency, µM (highest dose often 57.1 µM), hits mostly cytotoxic; HEK-293-SNCA-luc viability, GF-AFC fluorescence, 24 h; 150,000 compounds, 0.12% hits; AID 1671193; note: nearly all actives have a fitted effect of over 30% in size
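HEK-293-SNCA-luc cells (1500/well) plated 24 h, then exposed 24 h to a dilution series; GF-AFC added 30 min at 37C, fluorescence 405/540 nm; normalised to medium-only and DMSO wells, Hill fit.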
NIH3T3 tox – cytotoxic compounds in NIH 3T3 cells; Potency, µM (highest dose often 96.7 µM), usual class: inhibitors; NIH 3T3 viability, CellTiter-Glo ATP luminescence, 48-72 h; AID 1345082; 94,000 compounds, 4.3% hits; note: nearly all actives have a fitted effect of over 55% in size
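Mouse fibroblast NIH 3T3 cells, 400 per well, received compound via pintool and were incubated for 48 or 72 hr prior to CellTiter-Glo ATP luminescence measurement.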
SNCA expr inhib – inhibitors of alpha-synuclein (SNCA) gene expression; HEK-293 SNCA-luciferase knock-in, luminescence, 24 h; Potency, µM (highest dose often 57.2 µM), actives largely listed as inhibitors; 140,000 compounds, 0.17% hits; AID 1671194; note: nearly all actives have a fitted effect of over 45% in size
HEK cytotox – cytotoxic compounds in HEK 293 cells | HEK 293 viability, ATP luminescence (CellTiter-Glo), 48-72 h | Potency, µM (titrated, usually from 115 µM), actives largely listed as inhibitors | 94,000 compounds, 6.6% hits | AID 1345083; note: nearly all actives have a fitted effect of over 60% in size
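Viability of HEK 293 cells, plated at 250 cells/well, was judged by cellular ATP after compound treatment for 48 or 72 hr. Luminescence was imaged 10 min after CellTiter-Glo addition at room temperature.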
Each line names hits and unclear results; the compound was inactive in the other large screens. Unless noted, calls come from the whole dose curve; as a rule, active = well fitted curve in the direction sought with a large enough effect; inconclusive = small, poorly fitted or top-dose-only effect, or another doubt; inactive = no such curve, though single readings can be large; an effect the other way counts as inactive or inconclusive.

CN1CCC(N2CCN(C(=O)C3CCOCC3)CC2)C1=O (stereo unspecified)	none
Cc1cc(F)ccc1NC(=O)C1CCN(c2cc(C(F)(F)F)ncn2)CC1	NPR1 antag inconclusive, HEK cytotox inconclusive
c1cc(-c2cc(-c3ccc(N4CCOCC4)nc3)cn3cncc23)ccn1	NIH3T3 tox inconclusive, HEK cytotox inconclusive
Cc1csc(CNC(=O)C2CCCN(C3CCN(Cc4cccnc4)CC3)C2)n1 (stereo unspecified)	none
CCn1ccc(C(=O)N2CC(Oc3ccc(-c4nc(C)no4)cc3)C2)n1	HEK cytotox inconclusive
CCn1nccc1C(=O)N1C[C@@H]2CCCN3CCC[C@@H]([C@H]23)[C@H]1CCCC(=O)Nc1ccccc1	SNCA expr inhib inconclusive
Cc1noc(C)c1-c1cc2cc(C(C)C)oc2c(N2CCN(C)CC2)n1	SNCA viab count inconclusive, NIH3T3 tox inconclusive, SNCA expr inhib inconclusive, HEK cytotox inconclusive
Cc1nn(-c2ccccc2)c2c1C(C1CC1)N(C1CN(C(=O)NC3CCCC3)C1)C2=O (stereo unspecified)	none (no result: FLuc inh, NPR1 antag, SNCA viab count, SNCA expr inhib)
Cc1ncsc1C(=O)N1CCC2(CC1)OC(=O)N(Cc1cccnc1)C2(C)c1ccccc1 (stereo unspecified)	NIH3T3 tox 22.4µM
CCOc1ccccc1NC(=O)c1cc2c(N3CCSCC3)nc(C)cn2n1	NIH3T3 tox inconclusive, HEK cytotox 35µM
COc1ccc(C(=O)N2CCC3(CC2)OC(=O)N(Cc2ccccc2F)C3(C)c2ccccc2)cc1 (stereo unspecified)	NIH3T3 tox 35µM, HEK cytotox 45µM
O=C(NC1CCN(c2cc(-c3ccc(Cl)cc3)[nH]n2)C1)c1ccc(F)c(F)c1 (stereo unspecified)	NIH3T3 tox inconclusive, HEK cytotox inconclusive
Cc1oc(C(O)c2ccccc2)nc1C(=O)Nc1ccc2[nH]ccc2c1 (stereo unspecified)	FLuc inh 50µM, NIH3T3 tox inconclusive, HEK cytotox 100µM
Cc1ccc(-c2nc(C(=O)NCc3ccccc3F)no2)cc1	FLuc inh 22µM
COC(C)c1nc(C2CCOCC2)nn1Cc1ccc2c(c1)OCO2 (stereo unspecified)	none
O[C@H]1[C@H](NCC2CCCCC2)[C@H]2CO[C@H](O2)[C@@H]1N1CCC(Cc2ccccc2)CC1	NIH3T3 tox 32µM, HEK cytotox 40µM
Cc1n[nH]c(C)c1C(N)C(=O)NCc1cc(C(F)(F)F)ccc1F (stereo unspecified)	none
COc1ccc(CN2CCCCCNC(=O)CC2c2ccccc2)cc1Cc1c(C)noc1C (stereo unspecified)	NIH3T3 tox 35µM, HEK cytotox inconclusive
O=C(CN1C(=O)NC(c2ccc(Cl)cc2)C2=C1COC2=O)NCCc1ccc(Cl)cc1 (stereo unspecified)	SNCA viab count inconclusive, NIH3T3 tox inconclusive, SNCA expr inhib inconclusive, HEK cytotox 44.7µM
Cc1ccc(C2=NC3(CCN(C(=O)c4ccsc4)CC3)ON2)cc1	FLuc inh 40µM
COc1cccc(Nc2ncc3c(n2)C(C)(C(=O)NCCN2CCOCC2)CC3)c1 (stereo unspecified)	NIH3T3 tox inconclusive, HEK cytotox inconclusive
COc1ccccc1-c1ccc(C(=O)N2CCC(C(=O)N3CCC(Cc4ccccc4)CC3)CC2)cc1	NIH3T3 tox 22.4µM, HEK cytotox inconclusive (no result: FLuc inh, NPR1 antag)
O=C(Cc1cccc(Cl)c1)N1CCCC(C(=O)N2CCCC2c2nc3ccncc3[nH]2)C1 (stereo unspecified)	none (no result: FLuc inh, NPR1 antag)
CC(C)C[C@@H]1N[C@H](C(=O)NCC2CC2)Cc2cn(Cc3cccnc3)c3cccc1c23	SNCA viab count inconclusive, NIH3T3 tox inconclusive, SNCA expr inhib inconclusive, HEK cytotox inconclusive
CC1(C(=O)N2CCC(c3ccccc3)CC2)COCc2cnc(Nc3ccccc3)nc21 (stereo unspecified)	NPR1 antag inconclusive, SNCA viab count inconclusive, NIH3T3 tox 45µM, SNCA expr inhib inconclusive, HEK cytotox 63µM
Cc1oc(C(O)c2cccc(O)c2)nc1C(=O)Nc1ccc(N2CCOCC2)cc1 (stereo unspecified)	FLuc inh 5µM, NPR1 antag inconclusive, NIH3T3 tox inconclusive, HEK cytotox inconclusive
O=S1(=O)c2cccnc2OC(COc2ccccc2)CN1Cc1cccs1 (stereo unspecified)	NIH3T3 tox 28µM, HEK cytotox inconclusive (no result: FLuc inh, NPR1 antag)
COc1cccc(N2C(=O)OCC23CCN(CCCc2ccccc2)C3)c1 (stereo unspecified)	NIH3T3 tox inconclusive, HEK cytotox inconclusive

Source: PubChem BioAssay
